NR0B1 inh = inhibitors of human orphan nuclear receptor DAX1 (NR0B1) | P51843 | HEK293 Gal4-DAX1 luciferase reporter, luminescence | inhibition, % at 6.75 µM | 340,000 tested, 0.99% active | AID 504766;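 active = inhibition above the mean over all tested compounds plus 3 SD, cut at about 4.2% in these data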;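 note: 0% = DAX1-transfected cells with DMSO and 100% = empty-vector control cells with DMSO; inhibition shows as a rise in luminescence from relieved DAX1 repression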
Target sequence (P51843 207-470 limits assumed): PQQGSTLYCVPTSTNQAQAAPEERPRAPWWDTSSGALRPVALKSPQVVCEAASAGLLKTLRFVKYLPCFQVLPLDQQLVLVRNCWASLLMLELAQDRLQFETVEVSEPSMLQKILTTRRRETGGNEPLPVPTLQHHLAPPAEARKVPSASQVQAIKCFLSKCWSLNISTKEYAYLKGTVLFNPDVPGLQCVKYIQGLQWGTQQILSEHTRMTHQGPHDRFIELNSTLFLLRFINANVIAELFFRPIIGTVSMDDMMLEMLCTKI
AHR act = activates the human aryl hydrocarbon receptor; AHR-responsive luciferase reporter cells, luminescence; activation, % at 5 µM; 320,000 tested, 2.5% active; in the data active = activation above about 47%;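 note: 0% = vehicle wells and 100% = reference agonist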
HSF1 inhib = HSF1 inhibition. NIH3T3-HGL HSE-luciferase, MG132-induced, luminescence 8 h; active compounds read low. activity change, negative = inhibition, % at 7.5 µM (by protocol). 300,000 tested, 0.77% active. AID 2098;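 active = more than half of replicate wells show activity change below -50%, luminescence cut by over half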;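 note: luciferase reports HSF-1 transcriptional activity via heat shock element; 0% = median of DMSO wells and -100% = zero luminescence signal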
HSP90 inh = HSP90 refolding inhibition in rabbit reticulocyte lysate. inhibition, % at 5.6 µM. 290,000 tested, 0.91% active. luciferase refolding luminescence, 3 h;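 active = inhibition above the screen-wide mean plus 3 SD, computed separately per campaign, cut at about 16% in these data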;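 note: 0% = DMSO wells and 100% = 60 µM geldanamycin wells; inhibitors lower the luminescence because luciferase stays unfolded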
HSF1 activator = increases HSF-1 driven luciferase reporter signal. NIH3T3-HGL HSF-1 luciferase reporter, MG132, 8 h; 100% = twice DMSO control signal. activation, % at 9 µM. 300,000 tested, 1.7% active. AID 504408;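 active = mean replicate activation of at least 50% with a set share of replicates each reaching 50%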;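 note: 0% = median of the neutral control wells and 100% = twice that signal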
GAA850 FXN act = increases GAA850 frataxin promoter reporter activity | activation, % at 6 µM | HEK293 lucGAA850 FXN promoter luciferase reporter, 24 h; percent of 10 µM SAHA response | 360,000 tested, 0.56% active;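 active = activation above the average of all compounds screened plus 3 SD, cutoff fixed separately per campaign, cut at about 7.5% in these data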;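 note: 0% = DMSO wells and 100% = 10 µM SAHA wells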
* marks the source's active call; other numbers are inactive results; ? = inconclusive; . = no result shown. Rows were chosen to be rich in hits. Some 5.9% of all compounds tested hit in one or more screens of this group.

SMILES	NR0B1 inh	AHR act	HSF1 inhib	HSP90 inh	HSF1 activator	GAA850 FXN act
CCOC(=O)C1=C(C)Nc2nc3ccccc3n2C1c1ccccc1 (stereo unspecified)	5.4*	11.6	22.5	-6.5	32.4	-1.4
Oc1ccc(Br)cc1-c1cc(-c2ccccc2)n[nH]1	-0.6	60.8*	-2.1	-1.2	3.5	3.2
Cn1c2ccc(Cl)cc2c2nc3ccccc3nc21	1.6	56.4*	3.2	2.5	12.9	7.1
O=C(Nc1cccc(O)c1)c1cccc(S(=O)(=O)N2CCCC2)c1	0.0	3.5	0.8	3.8	6.4	0.6
CCOC(=O)c1c(C)[nH]c(C)c1C(=O)CSc1ncccn1	-0.8	77.6*	-1.4	2.5	-3.1	0.8
COc1ccc(OC)c(Nc2nc(NCCC(C)C)nc(N)c2[N+](=O)[O-])c1	-0.5	20.3	8.3	4.2	15.7	1.6
O=c1/c(=C\c2ccc3c(c2)OCO3)sc2n1CCCN=2	4.6*	-8.6	25.7	-4.0	?	3.1
Cc1nc(SCC(=O)NCC2CCCO2)[nH]c(=O)c1C (stereo unspecified)	-1.1	-1.4	-55.9*	.	-66.6	0.8
COC(=O)c1ccccc1NC(=O)CCn1c(=O)oc2ccccc21	0.6	7.5	6.7	-1.2	7.0	0.9
CCOC(=O)[C@@H]1[C@H]2COc3ccc(Br)cc3[C@@H]2N2C(=O)N(c3cccc(Cl)c3)C(=O)[C@]12C	-0.2	0.8	5.8	.	-4.9	1.1
COc1cc([N+](=O)[O-])cc(/C=N/NC(=O)Cn2nc(C)cc2C)c1O	0.6	3.7	-0.1	-4.6	-9.0	0.5
O=C(Nn1c(-c2ccc(Br)cc2)nc2ccccc2c1=O)c1ccc([N+](=O)[O-])cc1	-1.4	61.6*	4.5	0.3	-4.6	2.8
CC(C)Oc1cccc(OCCN2C(=O)c3ccccc3C2=O)c1	0.5	-4.6	8.3	-2.2	11.7	2.7
C=CCc1c(C)nc2cc(-c3ccc(C)cc3)[nH]n2c1=O	3.6	50.3*	7.0	10.0	11.7	6.2
Cc1ccccc1C(=O)NCCNC(=O)c1ccco1	1.9	0.5	1.1	1.2	22.9	0.3
CCN1CCN(C(=O)CCCCCn2c(=O)[nH]c3cc(C(=O)OC)ccc3c2=O)CC1	0.4	-3.8	4.3	10.1	9.4	-1.0
Cc1cc(OCC(=O)NCc2ccncc2)c2c(C)cc(=O)oc2c1	0.0	61.5*	-2.4	1.8	-9.1	-1.3
Cn1c(=O)cc(SCC(=O)N2CCOCC2)c2ccc(Cl)cc21	1.6	18.6	54.2	-1.9	97.8*	-0.1
CCC(C(=O)NCC1CCCO1)N(C(=O)CNS(=O)(=O)c1ccccc1)c1ccc(F)cc1 (stereo unspecified)	0.6	-2.1	3.9	-1.7	-9.2	0.3
O=C(NC1CCCC1)C(c1ccccn1)N(Cc1ccccc1F)C(=O)c1csnn1 (stereo unspecified)	0.4	-1.0	-6.5	2.0	-4.2	-0.4
Cn1ccsc1=NC(=O)c1ccccc1F	0.2	8.2	2.9	-0.8	7.9	2.1
CCC(CO)n1c(SCc2cc([N+](=O)[O-])cc3c2OCOC3)nc2ccccc2c1=O (stereo unspecified)	-0.6	2.7	33.4	1.3	56.0*	3.4
COCCCNC(=O)c1cc2c(-c3cccc(OC)c3)nn(C)c2s1	-0.1	43.7	2.2	2.8	19.4	-2.3
COc1ccc(/C=C/C(=O)c2c(C)nc3ccccn23)cc1	3.8	-2.5	30.9	-4.9	62.9*	1.8
CC(=O)N1N=C(c2ccco2)CC1c1cccs1 (stereo unspecified)	-0.4	1.3	12.5	0.8	15.4	2.9
SMILES	NR0B1 inh	AHR act	HSF1 inhib	HSP90 inh	HSF1 activator	GAA850 FXN act
O=C(Nc1cccc2c1CCCC2)c1cc(C2CCCCN2C(=O)CCCc2ccccc2)on1 (stereo unspecified)	.	.	.	.	.	0.4
O=C(NCc1nnc(SCc2ccc(F)cc2)n1-c1ccccc1)C12CC3CC(CC(C3)C1)C2	-0.3	-5.5	31.2	0.1	62.1*	0.1
O=C(CN(c1cccc(C(F)(F)F)c1)S(=O)(=O)c1ccc(Cl)c([N+](=O)[O-])c1)NCc1ccccc1Cl	3.1	-1.3	36.3	-1.2	66.3*	1.0
CC(=C/c1ccccc1)/C=N/NC(=O)c1cccs1	.	-1.3	13.6	5.3	54.7*	3.0
O=C(Oc1cc(=O)oc2c1c(=O)n1c3c(cccc23)CC1)c1ccc(F)cc1	.	7.0	-67.3*	-1.9	-75.0	-0.1
CCOc1ccc2nc(NC(=O)C3CCCN(S(=O)(=O)c4cccs4)C3)sc2c1 (stereo unspecified)	-0.3	18.2	-1.8	1.5	17.9	3.7
Cc1ccc(NC(=O)c2cc(=O)c3ccccc3o2)cc1S(=O)(=O)N1CCCCC1	-0.5	9.2	-4.8	2.9	10.1	-2.8
